Assay outcomes as filed in PubChem BioAssay.
DAX1 inh-1: DAX1 (NR0B1) inhibitors on StAR promoter, primary screen, cell-based, luminescence, SF-1 (NR5A1), full-length DAX-1; 1.1% of 370,000 active; inhibition, % at 6.8 µM; HEK293T StAR-luciferase reporter, SF-1/DAX-1 repression relief; AID 652010, 2013;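 active = inhibition above the mean over all tested compounds plus 3 SD, cut at about 3.6% in these data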;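 also: 0% = DAX-1 cells with DMSO and 100% = cells lacking DAX-1 with DMSO; higher inhibition means more luminescence from relief of DAX-1 repression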
GAA850 FXN act: FXN promoter activators, primary screen, cell-based, luciferase luminescence, HEK293 lucGAA850; activation, % at 6 µM; HEK293 lucGAA850 FXN promoter luciferase reporter, 24 h; percent of 10 µM SAHA response; 0.56% of 360,000 active;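 active = activation above the average of all compounds screened plus 3 SD, cutoff fixed separately per campaign, cut at about 7.5% in these data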;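 also: 0% = DMSO wells and 100% = 10 µM SAHA wells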
hgDAF-12 ag: H. glycines DAF-12 receptor agonists, primary screen, cell-based, luminescence, HEK293, GAL4 fusion, UAS-luciferase | HEK293 GAL4-hgDAF12 UAS-luciferase reporter, agonist luminescence; normalized to butyrate control | activation, % at 6.8 µM | 1.8% of 370,000 active;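 active = activation above a cutoff set at the mean of all screened compounds plus 3 SD, cut at about 10% in these data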;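 also: 0% = DMSO wells and 100% = sodium butyrate wells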
hcDAF12 agonist: H. contortus DAF-12 nuclear receptor activators, primary screen, cell-based, luminescence, HEK293, lit1-tk-luc reporter; HEK293 hcDAF-12 lit1-tk-luc reporter; 0% DMSO, 100% Δ7-dafachronic acid; activation, % at 6.8 µM; 1.4% of 370,000 active; AID 652067, 2013;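 active = activation above the mean of all tested compounds plus 3 SD, cut at about 5.5% in these data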;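 also: 100% = response to 3 µM Δ7-dafachronic acid high control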
DAX1 inh-2: DAX1 (NR0B1) inhibitors, primary screen, cell-based, HEK293, Gal4-DAX1, luciferase luminescence. 0.99% of 340,000 active. inhibition, % at 6.75 µM. HEK293 Gal4-DAX1 luciferase reporter. Nuclear receptor subfamily 0 group B member 1 (Homo sapiens), P51843;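 active = inhibition above the mean over all tested compounds plus 3 SD, cut at about 4.2% in these data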;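 also: 0% = DAX1-transfected cells with DMSO and 100% = empty-vector control cells with DMSO; inhibition shows as a rise in luminescence from relieved DAX1 repression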
Target sequence (P51843 207-470 limits assumed): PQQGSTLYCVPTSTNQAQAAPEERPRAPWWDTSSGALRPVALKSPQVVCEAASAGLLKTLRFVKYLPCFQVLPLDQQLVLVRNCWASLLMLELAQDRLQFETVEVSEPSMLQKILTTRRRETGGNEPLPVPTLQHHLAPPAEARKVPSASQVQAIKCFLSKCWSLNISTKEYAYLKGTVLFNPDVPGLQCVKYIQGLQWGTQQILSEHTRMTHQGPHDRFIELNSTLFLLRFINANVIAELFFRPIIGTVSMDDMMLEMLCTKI
ssDAF12 agonist: S. stercoralis DAF-12 nuclear receptor activators, primary screen, cell-based, luminescence, HEK293, GRIP1 co-expression, lit1-tk-luc; activation, % at 6.8 µM; 1% of 370,000 active; Nuclear hormone receptor DAF-12 (Strongyloides stercoralis); AID 652126, 2013; HEK293 ssDAF-12/GRIP1 lit1-tk-luc reporter; % of 3 µM dafachronic acid response;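 active = activation above the mean over all tested compounds plus 3 SD, cut at about 0.9% in these data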;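 also: 0% = DMSO-only wells and 100% = 3 µM delta7-dafachronic acid wells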
An asterisk follows results filed as active; . = no result given. This is a sample that favours compounds with a hit; in the whole collection about 4.5% have one here.

SMILES	DAX1 inh-1	GAA850 FXN act	hgDAF-12 ag	hcDAF12 agonist	DAX1 inh-2	ssDAF12 agonist
FC(F)(F)c1cnc(Oc2cccc3ccccc23)c(Cl)c1	0	2	2	3	0	1.0*
O=C(Nc1nnc([C@H]2C[C@H](O)[C@@H](CO)O2)s1)NC1CCCCC1	1	-2	2	0	.	-1
N#Cc1ccc(Cn2ccc3ccc(-c4ccc5ccn(C(=O)c6ccccc6)c5c4)cc32)cc1	-2	.	2	-2	.	-1
CC1(C)Cc2c(c(N3CCOCC3)nc3sc(C(=O)Nc4ccccc4)c(N)c23)CO1	1	6	12*	6.2*	3	-1
COc1cc(COCC(O)CN2C(C)CCCC2C)cc(OC)c1OC (stereo not drawn)	0	0	1	2	4.6*	-2
COc1cccc(CNC(=O)Cn2c(-c3ccccc3)cc(C(C)=O)c2C)c1OC	0	.	-2	-1	.	-1
NC(=O)CCN1CCCCC1	0	0	0	1	4.5*	-2
O=C(NNc1nc2cc3c(cc2s1)OCCO3)c1ccc(F)cc1	0	2	4	4	3	0
O=C(NCc1ccc(F)cc1)c1cc2c(s1)CCCC2	-1	1	4	-3	7.0*	-1
COc1ccc(S[C@]2(C(=O)N3CCN(c4ncccn4)CC3)CC(=O)N(C(=O)c3ccccc3)[C@@H]2c2ccc(OC)cc2)cc1	-2	.	3	-1	.	-2
CCC(C(=O)Nc1ccccc1N1CCCC1)c1cccc(OC)c1 (stereo not drawn)	-1	.	-1	-3	.	0
C=CCn1c(C)cc(C(=O)COC(=O)c2cncc(Br)c2)c1C	3	3	8	2	1	-1
C#CCOCCOCCOCCNc1nc(N2CCN(C(=O)[C@H]([C@@H](C)CC)n3cc(CCCCN)nn3)CC2)nc(N2CCN(C(=O)[C@H](Cc3ccc(O)cc3)n3cc(CCO)nn3)CC2)n1	.	.	-2	-2	.	-2
Cc1occc1C(=O)N/N=C/c1ccccn1	2	3	11*	1	1	1
Cc1cccc(-n2c(Cc3cc(=O)[nH]c(=O)[nH]3)nnc2SCC(=O)N2CCc3ccccc32)c1	0	2	3	6.2*	1	-1
COc1cc(C=C2C(=O)c3ccccc3C2=O)cc(OC)c1OC	0	0	2	3	3	0
Cc1cc(C)c2[nH]c(O)c(N=NC3=NC(=O)CS3)c2c1	0	2	0	-2	4.3*	0
CSCCC(N=C(NS(=O)(=O)c1ccc(Br)cc1)c1ccccc1)C(=O)O (stereo not drawn)	1	-1	4	-1	-1	-1
O=C(c1[nH]c(C(F)(F)F)nc1-c1ccccc1)N1CCc2ccccc2C1	2	.	6	1	.	-1
COC(=O)c1cc2c(c3c4cc(OC)ccc4n(S(=O)(=O)c4ccc(F)cc4)c13)C(=O)N(C)C2	0	.	-1	3	.	-1
C[C@H](O)[C@@H]1CN2CCc3ccc(N4CCOCC4)cc3[C@@H]2C[C@@H]1N(C)C(=O)c1cccc(Cl)c1	-1	.	-2	-2	.	-1
c1ccc(-c2cccc(-c3ccccc3)n2)cc1	0	1	0	-2	2	-2
Cc1ccc([N+](=O)[O-])cc1S(=O)(=O)N1CCN(C)CC1	0	0	0	0	6.3*	-1
Cc1ccc(CC(=O)Nc2cccc(C)n2)cc1	2	6	5	3	2	1.9*
Cc1nn2c(-c3ccccc3)nnc2c2ccccc12	1	6	2	4	1	0
SMILES	DAX1 inh-1	GAA850 FXN act	hgDAF-12 ag	hcDAF12 agonist	DAX1 inh-2	ssDAF12 agonist
Cc1cc(C)nc(NC(=O)c2ccc(Cl)cc2[N+](=O)[O-])c1	0	0	0	1	-1	-1
COc1ccccc1-c1ccc(Nc2ccc(C(=O)N3CCOCC3)cc2)nn1	-1	-1	-2	-2	-1	-1
Cc1cc(NC(=O)CC(C)(C)C)nc2c1c(=O)oc1ccccc12	0	1	0	6.3*	0	-1
C[C@@H](C(=O)Nc1nccs1)N1C(=O)C2CC=CCC2C1=O (stereo partly drawn)	1	1	-1	0	4.8*	-1
COc1ccccc1Cc1c(-c2ccc(C)cc2)nc2ccc(Cl)cn12	3.9*	.	8	1	.	0
CC(=O)c1ccc(N2Cc3ccccc3/C2=N\C(=O)Nc2ccc(Cl)cc2)cc1	1	6	12*	2	2	1
CCSc1ccc(/C(N)=N/OC(=O)c2cccs2)cn1	3.9*	3	6	2	2	0
Cc1cc(C)nc(NC(=O)/C=C/c2ccccc2Cl)c1	3	3	12*	4	2	0
CN=CC1=C(O)c2ccccc2C1=O	0	1	-1	2	0	0
CCOc1cc(-c2noc(-c3cccnc3)n2)ccc1OC	1	1	1	-1	4.6*	-1
CCN1Cc2c(/C=C/c3ccccc3)nc3ccc(OC)cc3c2N(c2cccc(Cl)c2)C1	-1	-1	3	5.7*	0	-1
O=C(O)COc1ccccc1/C=C1\C(=O)Nc2ccc(Br)cc21	0	0	-1	5	3	-1
CCOC(=O)/C(C#N)=C\c1cc(C)n(-c2ccccc2)c1C	-1	-9	-4	0	5.3*	-2
CCOC(=O)C1(Cc2ccc(OC)cc2)CCN(C(=O)c2cc(C)on2)CC1	0	2	1	0	1	-1
COC(=O)[C@]1(C#N)CC(=O)N(C)[C@@H]1c1ccccc1	1	.	5	2	.	-1
CCN(CC)CCCNC(=O)C(C)n1c2ccccc2c2nc(=O)cc(C)n21 (stereo not drawn)	1	4	-1	-1	5.4*	-1
Cc1n[nH]c2ccccc2c1=O	1	-2	1	2	1	0
CC(=O)c1cc(C(=O)Nc2ccc3ccccc3c2)c(C)o1	0	0	1	3	2	0
